Results published in PubChem BioAssay (NCI).
This is part of a sample that, as a whole, favours compounds with a hit. Of some 83,000 tested, about 20% had one in any assay.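 48-hour exposure, single concentration, 96-well plates; percent growth endpoint where 0 means no net growth. Active: below 10.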 Active and inactive are the calls of the source.

Each molecule was assayed on HL-60(TB) leukemia (assay: NCI-60 one-dose screen, 48 h (100 = growth as untreated, 0 = no growth, -100 = all killed)). Settings: 10 µM unless noted.

Structure (SMILES) | growth
CCOC(=O)c1c(C)oc2ncnc(Nc3ccc(NC(=O)Nc4cccc(Cl)c4)cc3)c12 | 88.4% (inactive)
NC(=S)N=Nc1c(O)c2ccccc2c2ccccc12 | 100% (inactive)
C[C@]12CC[C@@H]3c4ccc(O)cc4CC[C@H]3[C@@H]1C[C@H](O)C2 | 52% (inactive)
CCN1C(=O)N(CC)C2C1NN=c1s/c(=C3\C(=O)N(CCC(C)C)c4ccccc43)c(=O)n12 (stereo not given) | -38.2% (active)
C=C1CC[C@@H]2[C@](C)(COC(C)=O)[C@H](OC(C)=O)CC[C@@]2(C)[C@@H]1CC(Nc1ccc(S(=O)(=O)Nc2ncccn2)cc1)C1=CCOC1=O (stereo not given in full) | -17.2% (active)
NC[C@H](O)c1ccc(O)c(O)c1 | 98.8% (inactive)
COc1ccc2c(CCc3ccc(Cl)cc3)c3[n+](cc2c1OC)CCc1cc2c(cc1-3)OCO2 | 10% (inactive)
Cc1nc(Nc2ccc(NC(=S)Nc3ccccc3)cc2)nc2nc(SCc3ccccc3)[nH]c(=O)c12 | 76% (inactive)
c1ccc(CSc2ncnc3nc[nH]c23)nc1 | 96.4% (inactive)
O=C(Nc1ccc(-n2cc(-c3ccncc3)c(-c3ccc(Cl)c(O)c3)n2)cc1)Nc1ccc(Cl)c(C(F)(F)F)c1 | -10.5% (active)
CCOC(=O)N1C=CC2C=CC1C1C=CC=CC2N1C(=O)OCC (stereo not given) | 104% (inactive)
NS(=O)(=O)c1ccc(N2N=C(c3cccs3)CC2c2ccccc2O)cc1 (stereo not given) | -25.9% (active)
Nc1ncc(-c2ccc3ncnc(N4CCc5ccc(Cl)cc54)c3c2)cc1C(F)(F)F | 22.9% (inactive)
Cc1ccc(-c2nn(-c3ccccc3)cc2C=C2C(=O)ON=C2C(C)C)cc1 | -37.7% (active)
COC(=O)[C@]12CC[C@@H](C)[C@H](C)[C@@H]1C1=CC[C@@H]3[C@@]4(C)C[C@@H](OC(C)=O)[C@H](O)[C@@](C)(CO)[C@@H]4[C@H](O)C[C@@]3(C)[C@]1(C)CC2 | -56.6% (active)
Cc1ccc2c(C)c3c(ccc4ccccc43)c[n+]2c1 | 94.4% (inactive)
Cc1nc(NN)c([N+](=O)[O-])c(NN)n1 | 68.1% (inactive)
CC12CCC(CC1)C(C)(C)O2 | 103% (inactive)
NS(=O)(=O)Oc1ccc(-c2sc3cc(O)ccc3c2C(=O)c2ccc(OCCN3CCCCC3)cc2)cc1 | 47.7% (inactive)
O=C(NCCCN1CCC(N2CCCCC2)CC1)C1=Cc2cc(Br)ccc2OC1 | 36.3% (inactive)

Structure (SMILES) | growth
CN1CCN(Cc2ccc(NC(=O)c3cncc(C#Cc4cncc5ncccc45)c3)cc2C(F)(F)F)CC1 | -3.29% (active)
Cc1nc2scc(-c3ccccc3)n2c(=O)c1CCO | 112% (inactive)
COc1cc(OC)cc(-c2n/c(=C\c3c(O)[nH]c4ccc(Cl)cc34)cc3c2=Nc2ccccc2-3)c1 | 90.2% (inactive)
CCOC(=O)Nc1nc2ccc(SCC(C)C)cc2s1 | 11.6% (inactive)
CCCc1c(OC(=O)c2ccccc2)nc2[nH]c(=O)sc2c1C | 98% (inactive)
CC(C)C[C@H](NC(=O)/C=C/Cn1ccc2ccccc2c1=O)B(O)O | 24.2% (inactive)
COc1cccc(C(=O)NNc2nc(Cl)nc(Cl)n2)c1 | 96.2% (inactive)
CC(Cl)(CCl)CS(=O)(=O)c1ccc(Cl)cc1 (stereo not given) | 87.2% (inactive)
CCN1CCN(C(=O)[C@@]2(C)CC[C@]3(C)CC[C@]4(C)C(=CC(=O)[C@@H]5[C@@]6(C)CC[C@H](OC7C[C@@H](O)[C@@H](O)C(C)O7)C(C)(C)[C@@H]6CC[C@]54C)[C@@H]3C2)CC1 (stereo not given in full) | -57.2% (active)
COc1cc(/C=N/NC(=O)c2ccccc2Nc2cccc(C(F)(F)F)c2)cc(OC)c1OC | -5.58% (active)
CCOC(=O)c1cc2c(n1Cc1cc(OC)cc(OC)c1Br)-c1nc(NC(C)=O)sc1CCC2 | 43.1% (inactive)
COc1ccc(/C=C(\C#N)n2nnc3cc(F)c(F)cc32)cc1 | 13.8% (inactive)
O=S1(=O)CCN(Cc2ccccc2)CC1 | 108% (inactive)
O=C(CN1C(=O)/C(=C\c2ccc(Cl)cc2)SC1=S)Nc1ncc(Cc2ccc(Cl)cc2)s1 | 102% (inactive)
CCCCCCCCCCCCCCCC[N+](C)(CCO)Cc1cnc[nH]1 (stereo not given) | -80.6% (active)
N/C(=N\O)c1ccncc1 | 102% (inactive)
COc1ccc(OC)c(NC(=O)c2sc3nc4c(cc3c2N)C(=O)CCC4)c1 | 88.4% (inactive)
C[Se]C(=O)CC1=C2C=C(F)C=CC2/C(=C\c2ccc(S(C)=O)cc2)C1C (stereo not given) | -40% (active)
CN(C)c1nc(-c2ccco2)n2nc(-c3ccc(Cl)cc3)cc2n1 | 90.8% (inactive)
CCN(CC)CC(O)COc1c(Br)c(Br)c(Br)c2c1OC(C)(C)C2 (stereo not given) | 14% (inactive)
